In PubChem BioAssay (NCI) one finds growth data, which are given here for 10 molecules.

Compounds without any hit were thinned out: in the full panel of roughly 83,000, 20% have a hit.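 In brief: 96-well plates, 48 h treatment, single concentration, percent growth endpoint.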 Unmarked numbers belong to inactive results. The source made the active and inactive calls. How the source made its calls: active means growth percent below 10; inactive means the rest.

Among the test systems are NCI-H23 lung; NCI-H226 lung; HOP-62 NSCLC; NCI-H460 lung; HOP-92 NSCLC; NCI-H522 lung; A549/ATCC NSCLC; 786-0 renal; COLO 205 colon.
Holding throughout (test): NCI-60 one-dose screen, 48 h (100 = growth as untreated, 0 = no growth, -100 = all killed)
The subject of a further assay is NCI-H322M lung. As to conditions: 10 µM unless noted.

For `COc1cc(C=O)ccc1Oc1ccc([N+](=O)[O-])cc1[N+](=O)[O-]`, the growth was 95.6% in the assay with NCI-H23 lung (10 µM unless noted); 99.9% in the assay with NCI-H226 lung (10 µM unless noted); 104% in the assay with NCI-H322M lung; 94.2% in the assay on HOP-62 NSCLC (10 µM unless noted); 104% with NCI-H460 lung (10 µM unless noted); 78.8% in the assay with HOP-92 NSCLC (10 µM unless noted). Besides, the growth is 94.3% in the assay with NCI-H522 lung (10 µM unless noted), 88.4% in the assay on A549/ATCC NSCLC (10 µM unless noted), 102% in the assay with 786-0 renal (10 µM unless noted) and 108% with COLO 205 colon (10 µM unless noted).

For the molecule `O=C(/C=C/c1cccc(Oc2ccc(Cl)cc2)c1)c1ccccc1`, the growth is 90.8% with NCI-H23 lung (10 µM); -57.9% (active) in the assay with NCI-H23 lung (100 µM); 104% with NCI-H226 lung (10 µM); -63.2% (active) with NCI-H226 lung (100 µM); -73% [100 µM] (active) with NCI-H322M lung; 98.5% in the assay with HOP-62 NSCLC (10 µM). The growth in the assay on HOP-62 NSCLC (100 µM) is -80.5% (active); with NCI-H460 lung (10 µM), 97.3%; with NCI-H460 lung (100 µM), -76.6% (active); in the assay on HOP-92 NSCLC (10 µM) it was 111%; in the assay on HOP-92 NSCLC (100 µM), -90.7% (active); in the assay with NCI-H522 lung (10 µM) it was 89.2%. Also, the growth with NCI-H522 lung (100 µM) is -64.6% (active); in the assay with A549/ATCC NSCLC (10 µM), 96.2%; in the assay on A549/ATCC NSCLC (100 µM) it was -75.7% (active); in the assay on 786-0 renal (10 µM) it was 91.3%; with 786-0 renal (100 µM), -88.9% (active); in the assay on COLO 205 colon (10 µM), 104%. In the assay on COLO 205 colon (100 µM), the growth was -71% (active).

In the case of `CCN(CC)CC#CCOC(=O)[C@]1(C)CCC[C@]2(C)c3ccc(C(C)C)cc3CC[C@@H]12`, the growth was 70.8% with NCI-H23 lung (10 µM unless noted); 82.5% in the assay on NCI-H226 lung (10 µM unless noted); 93.7% with NCI-H322M lung; 96.2% with HOP-62 NSCLC (10 µM unless noted); 97.9% with NCI-H460 lung (10 µM unless noted); 76.7% in the assay on HOP-92 NSCLC (10 µM unless noted). Further, the growth in the assay on NCI-H522 lung (10 µM unless noted) is 80.6%; in the assay on A549/ATCC NSCLC (10 µM unless noted), 87.5%; with 786-0 renal (10 µM unless noted), 81.2%; in the assay with COLO 205 colon (10 µM unless noted), 80.2%.

Take `Cc1c(C(C)(C)O)cn2ncnc(Oc3ccc(NC(=O)Nc4ccc(Cl)c(C(F)(F)F)c4)cc3)c12`: the growth was 23.6% in the assay with NCI-H23 lung (10 µM unless noted); 65.5% in the assay on NCI-H226 lung (10 µM unless noted); 56.7% in the assay on NCI-H322M lung; 65.4% in the assay with HOP-62 NSCLC (10 µM unless noted); 13.1% with NCI-H460 lung (10 µM unless noted); 4.28% (active) in the assay with HOP-92 NSCLC (10 µM unless noted). The growth with NCI-H522 lung (10 µM unless noted) is 11.6%; in the assay on A549/ATCC NSCLC (10 µM unless noted) it was 32.8%; with 786-0 renal (10 µM unless noted), 26.5%; with COLO 205 colon (10 µM unless noted), 45.6%.

Regarding `O=C(N=Nc1c(O)[nH]c2ccccc12)Nc1ccc(Br)cc1`, the growth in the assay with NCI-H23 lung (10 µM unless noted) is 101%; in the assay on NCI-H226 lung (10 µM unless noted), 83.6%; in the assay on NCI-H322M lung, 70.9%; in the assay on HOP-62 NSCLC (10 µM unless noted) it was 98.4%; in the assay on NCI-H460 lung (10 µM unless noted), 92.1%; in the assay with HOP-92 NSCLC (10 µM unless noted), 66.5%. The growth in the assay on NCI-H522 lung (10 µM unless noted) is 72.3%; with A549/ATCC NSCLC (10 µM unless noted) it was 98.9%; with 786-0 renal (10 µM unless noted), 89.6%; in the assay with COLO 205 colon (10 µM unless noted), 97.8%.

Regarding `COC1=CC(c2ccc[nH]2)=N/C1=C\c1[nH]c(C)c(C(=O)Oc2ccccc2)c1C`, the growth is -32.9% (active) with NCI-H23 lung (10 µM unless noted); -39.8% (active) in the assay on NCI-H226 lung (10 µM unless noted); -13.1% (active) with NCI-H322M lung; -22.2% (active) in the assay on HOP-62 NSCLC (10 µM unless noted); -31.2% (active) in the assay with NCI-H460 lung (10 µM unless noted); -35.4% (active) in the assay on HOP-92 NSCLC (10 µM unless noted). The growth was -64% (active) with NCI-H522 lung (10 µM unless noted), -44.1% (active) in the assay on A549/ATCC NSCLC (10 µM unless noted), -44.1% (active) in the assay on 786-0 renal (10 µM unless noted) and -81.4% (active) with COLO 205 colon (10 µM unless noted).

Take `Nc1c(C(=O)Nc2ccncc2)sc2nc3c(cc12)CCCCCCCC3`: the growth with NCI-H23 lung (10 µM unless noted) is -63.2% (active); in the assay on NCI-H226 lung (10 µM unless noted) it was 17.6%; in the assay on NCI-H322M lung it was -54.4% (active); in the assay on HOP-62 NSCLC (10 µM unless noted), -74.2% (active); in the assay with NCI-H460 lung (10 µM unless noted), -66.7% (active); in the assay with HOP-92 NSCLC (10 µM unless noted) it was -76.2% (active). Further, the growth was -84.9% (active) in the assay on NCI-H522 lung (10 µM unless noted), -62.7% (active) in the assay on A549/ATCC NSCLC (10 µM unless noted), -93.9% (active) in the assay with 786-0 renal (10 µM unless noted) and -83.2% (active) in the assay on COLO 205 colon (10 µM unless noted).

Turning to `C=C(C)[C@@H]1CC[C@]2(C(=O)O)CC[C@]3(C)[C@H](CC[C@@H]4[C@@]5(C)CCC(N)C(C)(C)[C@@H]5CC[C@]43C)[C@@H]12` (stereo partly drawn), the growth with NCI-H23 lung (10 µM unless noted) was 81.5%; with NCI-H226 lung (10 µM unless noted), 100%; in the assay with NCI-H322M lung, 68.9%; with HOP-62 NSCLC (10 µM unless noted), 80.4%; in the assay on NCI-H460 lung (10 µM unless noted) it was 33.1%; in the assay on HOP-92 NSCLC (10 µM unless noted), 88.1%. Further, the growth in the assay with NCI-H522 lung (10 µM unless noted) is 11.7%; in the assay with A549/ATCC NSCLC (10 µM unless noted), 47.9%; with 786-0 renal (10 µM unless noted), 0.398% (active); in the assay on COLO 205 colon (10 µM unless noted) it was -21.4% (active).

Consider `O=C1OCC2=C1C(c1cccc(C(F)(F)F)c1)c1cc3c(cc1N2CCO)CCC3` (stereo not drawn), for which the growth was 25.7% in the assay on NCI-H23 lung (10 µM unless noted); 40.2% with NCI-H226 lung (10 µM unless noted); 45% in the assay with NCI-H322M lung; 15.9% in the assay on HOP-62 NSCLC (10 µM unless noted); 3.4% (active) with NCI-H460 lung (10 µM unless noted); 64.2% in the assay on HOP-92 NSCLC (10 µM unless noted). Moreover, the growth with NCI-H522 lung (10 µM unless noted) was -18.4% (active); in the assay with A549/ATCC NSCLC (10 µM unless noted) it was 12.4%; in the assay with 786-0 renal (10 µM unless noted), 17%; in the assay with COLO 205 colon (10 µM unless noted), -55.2% (active).

On to `COc1ccc(C(=O)/C=C/c2ccc(OCc3ccc(Cl)cc3)cc2)cc1OC`, for which the growth in the assay on NCI-H23 lung (10 µM) is 84.1%; with NCI-H23 lung (100 µM) it was 29.2%; with NCI-H226 lung (10 µM), 87.1%; in the assay with NCI-H226 lung (100 µM) it was -7.94% (active); in the assay on NCI-H322M lung, 40.4% [100 µM]; in the assay on HOP-62 NSCLC (10 µM), 104%. Further, the growth was 5.95% (active) in the assay with HOP-62 NSCLC (100 µM); 95.3% with NCI-H460 lung (10 µM); 6.18% (active) with NCI-H460 lung (100 µM); 104% in the assay with HOP-92 NSCLC (10 µM); 12.5% with HOP-92 NSCLC (100 µM); 82.5% in the assay on NCI-H522 lung (10 µM). Moreover, the growth in the assay with NCI-H522 lung (100 µM) was 2.45% (active); in the assay with A549/ATCC NSCLC (10 µM), 85.9%; in the assay on A549/ATCC NSCLC (100 µM), 13.7%; in the assay on 786-0 renal (10 µM), 106%; in the assay on 786-0 renal (100 µM) it was -13.2% (active); with COLO 205 colon (10 µM), 117%. Moreover, in the assay on COLO 205 colon (100 µM), the growth is 41.8%.
